Here are results for 76 compounds from the antibiotic and cytotoxicity screens of Wong et al. (2023).

Among all 39,000 compounds or so, about 3,300 (8.5%) were called active. The list comes from a sample in which actives are over-represented; it also holds similar structures and randomly drawn compounds.

This test deals with HepG2. The experiment in a line: cytotoxicity call (relative viability < 0.9). The conditions noted are these: 10 µM.
With `C[C@@H]1CCCCO[C@H](CN(C)C(=O)Nc2ccc(C(F)(F)F)cc2)[C@H](C)CN([C@H](C)CO)C(=O)c2cc(NC(=O)Nc3ccc(C(F)(F)F)cc3)ccc2O1`, the cytotoxicity call was “inactive”. For the compound `CC(C)CC(NC(=O)C(C)NC(=O)CNC(=O)C(NC=O)C(C)C)C(=O)NC(C)C(=O)NC(C(=O)NC(C(=O)NC(C(=O)NC(Cc1c[nH]c2ccccc12)C(=O)NC(CC(C)C)C(=O)NC(Cc1c[nH]c2ccccc12)C(=O)NC(CC(C)C)C(=O)NC(Cc1c[nH]c2ccccc12)C(=O)NC(CC(C)C)C(=O)NC(Cc1c[nH]c2ccccc12)C(=O)NCCO)C(C)C)C(C)C)C(C)C` (stereo not given) [GRAMICIDIN (gramicidin A shown) ], the cytotoxicity call is “active”. Consider `Cc1ccc(S(=O)(=O)Nc2ccc3c(c2)CC(=O)N([C@H](C)CO)C[C@H](C)[C@@H](CN(C)S(=O)(=O)c2ccccc2)O3)cc1`, for which the cytotoxicity call was “inactive”. On to `COCC(=O)Nc1ccc2c(c1)OC[C@@H](C)N(Cc1ccccc1F)C[C@@H](C)[C@H](OC)CN(C)C2=O`, for which the cytotoxicity call is “inactive”. For `O=C(CCCN1CCC(O)(c2ccc(Cl)cc2)CC1)c1ccc(F)cc1`, the cytotoxicity call was “active”.

Take `C=CCOC(=O)N(C)C[C@H]1OCCCC[C@H](C)Oc2ccc(NC(=O)Nc3ccccc3)cc2C(=O)N([C@@H](C)CO[Si](C)(C)C(C)(C)C)C[C@H]1C`: the cytotoxicity call was “active”. Take `C[C@@H]1CN([C@@H](C)CO)C(=O)c2cccc(NS(=O)(=O)c3ccc(Cl)cc3)c2O[C@@H]1CN(C)C(=O)Nc1ccc(C(F)(F)F)cc1`: the cytotoxicity call was “active”. Consider `C[C@@H]1CCCCO[C@H](CN(C)Cc2ccc(Cl)c(Cl)c2)[C@@H](C)CN([C@@H](C)CO)C(=O)c2cc(NS(=O)(=O)c3ccccc3)ccc2O1`, for which the cytotoxicity call is “active”. The same measure for `C[C@H](CO)N1C[C@H](C)[C@H](CN(C)Cc2ccccc2)Oc2c(NC(=O)Nc3ccc(C(F)(F)F)cc3)cccc2C1=O`: “inactive”; for `Cc1noc(C)c1S(=O)(=O)Nc1ccc2c(c1)CC(=O)N([C@H](C)CO)C[C@@H](C)[C@H](CN(C)Cc1ccc3c(c1)OCO3)O2`: “inactive”. With `Cc1ccc(S(=O)(=O)N(c2cccc(-n3cc(CCC(=O)NO)nn3)c2)S(=O)(=O)c2ccc(C)cc2)cc1`, the cytotoxicity call is “active”. Take `C[C@H]1CN([C@@H](C)CO)C(=O)c2cccc(NC(=O)c3ccncc3)c2O[C@@H]1CN(C)Cc1ccc(-c2ccccc2)cc1`: the cytotoxicity call was “inactive”. For `C[C@@H]1CN([C@H](C)CO)C(=O)c2cc(NS(=O)(=O)c3ccc(Cl)cc3)ccc2O[C@@H](C)CCCCO[C@@H]1CN(C)S(=O)(=O)c1cccs1`, the cytotoxicity call is “inactive”.

Regarding `C[C@@H]1CN([C@@H](C)CO)C(=O)Cc2cc(NS(=O)(=O)c3ccc(F)cc3)ccc2O[C@@H]1CN(C)CC1CC1`, the cytotoxicity call was “inactive”.

Consider `C[C@@H]1CCCCO[C@@H](CN(C)Cc2ccc(Cl)c(Cl)c2)[C@H](C)CN([C@H](C)CO)C(=O)c2cc(NS(=O)(=O)c3ccc(F)cc3)ccc2O1`, for which the cytotoxicity call was “active”. For the compound `COc1ccc(NC(=O)Nc2ccc3c(c2)CC(=O)N([C@@H](C)CO)C[C@@H](C)[C@H](CN(C)CC2CCCCC2)O3)cc1`, the cytotoxicity call is “active”.

Take `O=C(CS)NCCCCCCNC(=O)[C@@H]1C[C@@H]2C(=O)N3CCC[C@H]3C(=O)N2[C@@H]1c1cccc(OCCO)c1`: the cytotoxicity call is “inactive”. For the compound `COc1ccc(NC(=O)Nc2ccc3c(c2)C(=O)N([C@@H](C)CO)C[C@H](C)[C@@H](CN(C)Cc2ccc(C(F)(F)F)cc2)O3)cc1`, the cytotoxicity call is “active”. As for `C[C@H]1CN([C@@H](C)CO)S(=O)(=O)c2ccc(C#Cc3ccncc3)cc2O[C@@H]1CN(C)S(=O)(=O)c1ccc(F)cc1`, the cytotoxicity call is “inactive”. `COc1ccc([C@@H](NC(=O)C2CCN(Cc3ccc(Oc4ccccc4)cc3)CC2)c2ccccc2C)cn1`: the cytotoxicity call is “inactive”. As for `C[C@@H]1CCCCO[C@@H](CN(C)Cc2ccc(C(=O)O)cc2)[C@@H](C)CN([C@H](C)CO)C(=O)c2cc(NC(=O)C3CCCCC3)ccc2O1`, the cytotoxicity call was “inactive”. Take `Cc1ccc(S(=O)(=O)N[C@@H]2CC[C@H](CCNC(=O)CN3CCOCC3)O[C@H]2CO)cc1`: the cytotoxicity call is “inactive”. As to `C[C@@H]1CN([C@@H](C)CO)C(=O)c2cccc(NC(=O)Nc3ccc(F)cc3)c2O[C@H]1CN(C)C(=O)Nc1ccc(C(F)(F)F)cc1`, the cytotoxicity call is “inactive”.

`CC[C@H]1Sc2ccccc2NC1=O`: the cytotoxicity call was “inactive”.

Take `C[C@H](CO)N1C[C@H](C)[C@H](CN(C)C(=O)Nc2cccc3ccccc23)Oc2ccc(NC(=O)Cc3cn(C)c4ccccc34)cc2C1=O`: the cytotoxicity call was “inactive”.

Consider `CS(=O)(=O)N1CCCn2c(nc(CNC(=O)CC3CC3)cc2=O)C1`, for which the cytotoxicity call was “inactive”. As for `COc1ccc(S(=O)(=O)Nc2ccc3c(c2)C(=O)N([C@H](C)CO)C[C@H](C)[C@@H](CN(C)C(=O)Nc2cccc4ccccc24)OCCCC[C@H](C)O3)cc1`, the cytotoxicity call is “active”. Turning to `CS(=O)(=O)Nc1ccc2c(c1)[C@H]1C[C@@H](CC(=O)NCC3CC3)O[C@H](CO)[C@H]1O2`, the cytotoxicity call is “inactive”. As for `COc1ccccc1CN1C(=O)c2ccccc2[C@](Cc2ccccc2I)(C(=O)NC2CC2)[C@@H]1c1ccc(CO)cc1`, the cytotoxicity call is “active”. To `CC1=CC(=O)N(c2ccn(C)n2)C1=O` belongs “inactive”; to `C[C@@H]1CN([C@H](C)CO)C(=O)Cc2cc(NC(=O)c3ccncc3)ccc2O[C@@H]1CN(C)S(=O)(=O)c1ccc(Cl)cc1`, “inactive”. Take `C[C@@H]1CN([C@@H](C)CO)C(=O)c2cc(NC(=O)CCCN(C)C)ccc2O[C@@H]1CN(C)S(=O)(=O)c1ccc(F)cc1`: the cytotoxicity call was “inactive”. Regarding `C[C@H](CO)N1C[C@H](C)[C@H](CN(C)Cc2ccc(C(=O)Nc3ccccc3N)cc2)Oc2c(NC(=O)c3ccc(-c4nccs4)cc3)cccc2C1=O`, the cytotoxicity call is “inactive”. Regarding `C[C@H](CO)N1C[C@H](C)[C@@H](CN(C)C(=O)NC2CCCCC2)Oc2c(NS(=O)(=O)c3cn(C)cn3)cccc2C1=O`, the cytotoxicity call was “inactive”. In the case of `C[C@@H]1CN([C@@H](C)CO)C(=O)c2cc(NC(=O)CCC(F)(F)F)ccc2O[C@@H](C)CCCCO[C@@H]1CN(C)Cc1ccc(C(F)(F)F)cc1`, the cytotoxicity call is “inactive”. Consider `C[C@H](CO)N1C[C@H](C)[C@H](CN(C)Cc2cncnc2)Oc2cc(C#CC3CCCC3)ccc2S1(=O)=O`, for which the cytotoxicity call was “inactive”. Turning to `C[C@@H]1CN([C@H](C)CO)C(=O)c2cc(NC(=O)Nc3cccc4ccccc34)ccc2O[C@H]1CN(C)Cc1ccccc1`, the cytotoxicity call is “inactive”. The same measure for `C[C@H]1CCCCO[C@@H](CN(C)S(=O)(=O)c2cn(C)cn2)[C@@H](C)CN([C@@H](C)CO)C(=O)c2cc(NC(=O)Nc3ccc(C(F)(F)F)cc3)ccc2O1`: “active”. For `C[C@@H](CO)N1C(=O)[C@@H]2[C@H]3C(=O)OCCC=C[C@H]3O[C@]23C=CCN(Cn2nnc4ccccc42)C(=O)[C@@H]13`, the cytotoxicity call is “inactive”. Take `C[C@@H]1CN([C@@H](C)CO)C(=O)c2cccc(NC(=O)c3ccncc3)c2O[C@H]1CN(C)S(=O)(=O)c1cn(C)cn1`: the cytotoxicity call is “active”.

Regarding `C[C@H]1CN([C@@H](C)CO)C(=O)c2cccc(NC(=O)c3nc4ccccc4s3)c2O[C@@H]1CN(C)Cc1ccc(-c2ccccc2)cc1`, the cytotoxicity call is “inactive”. Consider `COc1ccccc1NC(=O)N(C)C[C@@H]1Oc2ncc(Br)cc2C(=O)N([C@H](C)CO)C[C@H]1C`, for which the cytotoxicity call is “inactive”. As to `O=C1N(Cc2ccccc2)Cc2ccccc2[C@H]2OC(c3ccc(OCCCO)cc3)=N[C@@]12Cc1ccccc1`, the cytotoxicity call is “inactive”.

Consider `Cn1cc(S(=O)(=O)Nc2ccc3c(c2)OCCO3)c(=O)n(C)c1=O`, for which the cytotoxicity call is “inactive”. To `C[C@@H]1CN([C@H](C)CO)C(=O)c2cc(Br)cnc2O[C@@H]1CN(C)C(=O)Nc1ccc(F)cc1` belongs “inactive”.

In the case of `C[C@@H]1CN([C@@H](C)CO)C(=O)Cc2cc(NC(=O)Nc3ccccc3)ccc2O[C@H]1CN(C)C(=O)Nc1ccc(C(F)(F)F)cc1`, the cytotoxicity call is “inactive”.

Turning to `CCc1oc(CC[C@@H](CO)NC(=O)NCCn2cc(C3(O)CCCCC3)nn2)c(C(=O)OC)c1C(=O)OC`, the cytotoxicity call is “inactive”.

`C[C@@H]1CCCCO[C@H](CN(C)C(=O)NC2CCCCC2)[C@@H](C)CN([C@@H](C)CO)C(=O)c2cc(NS(=O)(=O)c3cccs3)ccc2O1`: the cytotoxicity call is “inactive”.

Consider `Cc1cc(C(=O)Nc2cccc3c2O[C@H](CN(C)Cc2ccc(Oc4ccccc4)cc2)[C@@H](C)CN([C@H](C)CO)C3=O)n(C)n1`, for which the cytotoxicity call was “active”. To `COc1ccc(NC(=O)Nc2ccc3c(c2)C(=O)N([C@H](C)CO)C[C@@H](C)[C@H](CN(C)Cc2ccc(-c4ccccc4)cc2)O3)cc1` belongs “active”; to `C[C@@H]1CCCCO[C@@H](CN(C)Cc2ccc(Cl)c(Cl)c2)[C@@H](C)CN([C@@H](C)CO)C(=O)c2cc(NS(C)(=O)=O)ccc2O1`, “inactive”; to `COCC#Cc1cnc2c(c1)C(=O)N([C@@H](C)CO)C[C@@H](C)[C@@H](CN(C)C(=O)Nc1ccc(OC)cc1)O2`, “inactive”. To `COc1cccc(OC)c1O` belongs “inactive”; to `C[C@@H]1CN([C@@H](C)CO)C(=O)c2ccccc2-c2ccccc2CO[C@H]1CN(C)C(=O)c1cc(Cl)cc(Cl)c1`, “inactive”. Turning to `O=C(C[C@H]1CC=CC[C@H](Cc2ccc(F)cc2)C(=O)OC[C@@H](Cc2c[nH]c3ccccc23)NC1=O)NCCO`, the cytotoxicity call was “inactive”. Turning to `Cc1ccc(S(=O)(=O)Nc2ccc3c(c2)C(=O)N([C@@H](C)CO)C[C@H](C)[C@H](CN(C)C(=O)Nc2cccc4ccccc24)O3)cc1`, the cytotoxicity call was “inactive”.

In the case of `Cc1ccc(S(=O)(=O)Nc2ccc3c(c2)CC(=O)N([C@H](C)CO)C[C@@H](C)[C@H](CN(C)Cc2ccc(Cl)c(Cl)c2)O3)cc1`, the cytotoxicity call is “inactive”.

As to `O=C(c1ccncc1)N1C[C@H]2[C@@H](c3ccccc31)[C@H](CO)N2C(=O)CN1CCOCC1`, the cytotoxicity call is “inactive”. The same measure for `O=C(Cc1ccncc1)NCC[C@@H]1CC[C@@H](NC(=O)C2CCOCC2)[C@H](CO)O1`: “inactive”; for `C[C@@H]1CN([C@@H](C)CO)C(=O)c2cc(NC(=O)Nc3ccc4c(c3)OCO4)ccc2O[C@@H](C)CCCCO[C@@H]1CN(C)S(=O)(=O)c1ccc(F)cc1`: “inactive”. Regarding `Oc1ccc(C=Cc2cc(O)cc(O)c2)cc1`, the cytotoxicity call is “inactive”. Turning to `CC(C)NC(=O)N(C)C[C@H]1OCc2cnnn2CCCC(=O)N([C@H](C)CO)C[C@H]1C`, the cytotoxicity call was “inactive”.

With `C[C@H]1CN([C@@H](C)CO)C(=O)c2cc(NC(=O)Nc3ccc(C(F)(F)F)cc3)ccc2O[C@@H]1CN(C)Cc1ccc(Oc2ccccc2)cc1`, the cytotoxicity call was “inactive”. Regarding `O=C(C[C@H]1CC[C@@H]2[C@H](COC[C@@H](O)CN2C(=O)c2ccncc2)O1)NC1CCC1`, the cytotoxicity call is “inactive”.

In the case of `O=C(CCCCCNC(=O)OCc1ccc(CO[C@H]2C[C@@H](c3ccc(C(F)(F)F)cc3)C=C(C(=O)N3CCN(Cc4ccccc4)CC3)O2)cc1)NO`, the cytotoxicity call was “inactive”. Consider `Cc1cc2cc(C)nn2c(N)n1`, for which the cytotoxicity call is “inactive”. Take `COc1c(O)cc2c(c1O)[C@@H]1O[C@H](CO)[C@@H](O)[C@H](O)[C@H]1OC2=O`: the cytotoxicity call is “inactive”. Take `O=C(O)CC[C@H]1CCCCN1`: the cytotoxicity call is “inactive”. For `C[C@@H]1CN([C@@H](C)CO)C(=O)c2cc(NC(=O)Nc3ccccc3)ccc2O[C@@H]1CN(C)Cc1ccc(Oc2ccccc2)cc1`, the cytotoxicity call was “active”. Consider `C[C@H]1CCCCO[C@H](CN(C)C(=O)C2CCCCC2)[C@@H](C)CN([C@@H](C)CO)C(=O)c2cc(NC(=O)NC3CCCCC3)ccc2O1`, for which the cytotoxicity call is “inactive”. For the compound `C[C@@H]1CN([C@H](C)CO)C(=O)Cc2cc(NC(=O)C3CCCCC3)ccc2O[C@@H]1CN(C)Cc1ccc(Oc2ccccc2)cc1`, the cytotoxicity call is “inactive”.

Regarding `CN1CCC(Nc2nc(Nc3ccc(Oc4ccccc4)cc3)c3c(O)ncc(Br)c3n2)CC1`, the cytotoxicity call was “active”. Take `Cc1noc(C)c1S(=O)(=O)N(C)C[C@H]1Oc2ccc(NC(=O)Nc3ccc4c(c3)OCO4)cc2C(=O)N([C@@H](C)CO)C[C@H]1C`: the cytotoxicity call is “inactive”. Regarding `C[C@@H]1CN([C@@H](C)CO)C(=O)c2cc(C#CCc3ccccc3)cnc2O[C@@H]1CN(C)C(=O)C1CCOCC1`, the cytotoxicity call is “inactive”. In the case of `Cc1cc(CN)cc(C)c1NC(=O)c1ccc(-c2cc(Cl)ccc2Cl)o1`, the cytotoxicity call is “active”. For `C[C@H](CO)N1C[C@H](C)[C@H](CN(C)Cc2ccncc2)OCCCC[C@H](C)Oc2ccc(NC(=O)Nc3ccccc3)cc2C1=O`, the cytotoxicity call was “inactive”.
